Source: the supplement of paper PMC10849652
The full data set covers some 7,900 targets. This sample favours those with a hit. About 0.6% of all pairs of compound and target were hits.

Assays:
Experiment in all cases: log2 fold change, soluble protein after heating vs DMSO (PISA); higher = thermal stabilisation; K562 cells, 10 uM, 30 min; active = over 0.2 and 3.5 SD of the protein, either way, in both replicates (recomputed)
bafetinib = compound: Cc1ccc(NC(=O)c2ccc(CN3CC[C@H](N(C)C)C3)c(C(F)(F)F)c2)cc1Nc1nccc(-c2cncnc2)n1 [bafetinib]
Outline: (§1)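 Soluble protein was defined as the supernatant after 21,000xg for 90 min. It came from K562 cells at 2×10^6 cells/mL given 10 μM compound for 30 min, heated in aliquots for 3 min across 48°C-58°C, pooled, and extracted in PBS with 0.5% NP-40 at 4°C, and was quantified by TMTpro 16plex LC-MS/MS with equalised channel sums. Thermal stability against control samples, from duplicates, is reported as log2 fold change.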

[1] = compound: Cc1cccc(CC(=O)N2CCc3c2ccc(-c2cn(C)c4ncnc(N)c24)c3F)n1
Outline: as §1

nilotinib = compound: Cc1cn(-c2cc(NC(=O)c3ccc(C)c(Nc4nccc(-c5cccnc5)n4)c3)cc(C(F)(F)F)c2)cn1 [nilotinib]
Outline: as §1

[2] = compound: Cc1nc(Nc2n[nH]c3c2CN(C(=O)N[C@H](CN(C)C)c2ccccc2)C3(C)C)c2sccc2n1
Outline: as §1

dasatinib = compound: Cc1nc(Nc2ncc(C(=O)Nc3c(C)cccc3Cl)s2)cc(N2CCN(CCO)CC2)n1 [dasatinib]
Outline: as §1

[3] = compound: Cc1ncc(-c2ccnc(Nc3ccc(S(C)(=O)=O)cc3)n2)n1C(C)C
Outline: as §1

[4] = compound: Cn1cc(-c2ccc3c(c2)CCN3C(=O)Cc2cccc(C(F)(F)F)c2)c2c(N)ncnc21
Outline: as §1

[5] = compound: Cn1cc(-c2ccc3nnc(C(F)(F)c4ccc5ncccc5c4)n3n2)cn1
Outline: as §1

tipifarnib = compound: Cn1cncc1[C@@](N)(c1ccc(Cl)cc1)c1ccc2c(c1)c(-c1cccc(Cl)c1)cc(=O)n2C [tipifarnib]
Outline: as §1

mubritinib = compound: FC(F)(F)c1ccc(/C=C/c2nc(COc3ccc(CCCCn4ccnn4)cc3)co2)cc1 [mubritinib]
Outline: as §1

Measured: log2 fold change

EOGT (UniProt Q5NDL2)
Chain of UniProt Q5NDL2 (Q5NDL2 whole entry, looked up): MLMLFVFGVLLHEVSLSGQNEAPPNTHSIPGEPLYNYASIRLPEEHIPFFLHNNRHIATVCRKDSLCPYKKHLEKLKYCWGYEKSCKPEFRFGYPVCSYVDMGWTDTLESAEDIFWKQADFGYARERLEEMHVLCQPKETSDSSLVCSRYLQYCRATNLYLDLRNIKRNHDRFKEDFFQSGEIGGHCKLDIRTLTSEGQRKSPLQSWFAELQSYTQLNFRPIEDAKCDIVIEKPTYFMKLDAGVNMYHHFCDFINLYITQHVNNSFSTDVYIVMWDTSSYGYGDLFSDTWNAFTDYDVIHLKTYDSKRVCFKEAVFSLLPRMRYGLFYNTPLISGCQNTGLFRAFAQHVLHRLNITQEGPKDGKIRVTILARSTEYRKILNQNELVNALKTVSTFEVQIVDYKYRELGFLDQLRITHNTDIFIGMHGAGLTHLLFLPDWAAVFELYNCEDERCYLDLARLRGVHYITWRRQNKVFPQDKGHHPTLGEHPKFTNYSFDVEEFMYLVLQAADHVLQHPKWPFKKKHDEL
inactive: bafetinib -0.009 | [1] -0.025 | nilotinib -0.044 | [2] 0.055 | dasatinib -0.052 | [3] -0.005 | [4] -0.082 | [5] -0.038 | tipifarnib 0.029 | mubritinib -0.021

DNAAF2 (UniProt Q9NVR5)
Chain of UniProt Q9NVR5 (Q9NVR5 whole entry, looked up): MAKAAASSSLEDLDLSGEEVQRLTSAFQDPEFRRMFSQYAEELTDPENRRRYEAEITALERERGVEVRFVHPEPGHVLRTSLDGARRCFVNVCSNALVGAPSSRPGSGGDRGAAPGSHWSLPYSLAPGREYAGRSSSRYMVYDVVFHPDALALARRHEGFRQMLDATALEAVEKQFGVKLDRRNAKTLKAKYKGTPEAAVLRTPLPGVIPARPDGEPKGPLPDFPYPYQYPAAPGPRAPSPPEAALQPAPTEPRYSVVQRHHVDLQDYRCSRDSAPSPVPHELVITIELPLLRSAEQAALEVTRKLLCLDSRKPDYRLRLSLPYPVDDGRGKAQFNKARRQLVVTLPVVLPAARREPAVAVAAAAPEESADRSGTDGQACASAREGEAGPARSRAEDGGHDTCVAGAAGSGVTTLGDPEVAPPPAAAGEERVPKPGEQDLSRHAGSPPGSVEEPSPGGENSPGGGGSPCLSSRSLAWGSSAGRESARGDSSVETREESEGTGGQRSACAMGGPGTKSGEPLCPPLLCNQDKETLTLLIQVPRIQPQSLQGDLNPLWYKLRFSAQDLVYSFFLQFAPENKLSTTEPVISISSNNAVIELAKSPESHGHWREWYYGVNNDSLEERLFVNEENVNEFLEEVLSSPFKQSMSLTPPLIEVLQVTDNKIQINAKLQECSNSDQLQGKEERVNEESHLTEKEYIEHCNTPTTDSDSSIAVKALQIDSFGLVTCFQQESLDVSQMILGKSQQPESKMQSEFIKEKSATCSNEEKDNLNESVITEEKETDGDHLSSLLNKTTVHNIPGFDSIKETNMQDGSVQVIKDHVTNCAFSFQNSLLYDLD
inactive: bafetinib -0.075 | [1] 0.057 | nilotinib 0.023 | [2] 0.002 | dasatinib -0.049 | [3] 0 | [4] -0.037 | [5] 0.036 | tipifarnib 0.004 | mubritinib 0.026

DNAJC19 (UniProt Q96DA6)
Chain of UniProt Q96DA6 (Q96DA6 whole entry, looked up): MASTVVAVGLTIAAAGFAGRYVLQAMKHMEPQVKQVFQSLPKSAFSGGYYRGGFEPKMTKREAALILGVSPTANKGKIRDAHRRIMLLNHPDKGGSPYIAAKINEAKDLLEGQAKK
inactive: bafetinib -0.123 | [1] 0.003 | nilotinib 0.025 | [2] 0.002 | dasatinib -0.003 | [3] -0.005 | [4] 0.012 | [5] 0.022 | tipifarnib 0.012 | mubritinib 0.001

DTWD2 (UniProt Q8NBA8)
inactive: bafetinib -0.023 | [1] -0.008 | nilotinib 0.065 | [2] -0.019 | dasatinib 0.126 | [3] 0.022 | [4] 0.215 | [5] 0.096 | tipifarnib -0.071 | mubritinib -0.087

FAM118A (UniProt Q9NWS6)
Chain of UniProt Q9NWS6 (Q9NWS6 whole entry, looked up): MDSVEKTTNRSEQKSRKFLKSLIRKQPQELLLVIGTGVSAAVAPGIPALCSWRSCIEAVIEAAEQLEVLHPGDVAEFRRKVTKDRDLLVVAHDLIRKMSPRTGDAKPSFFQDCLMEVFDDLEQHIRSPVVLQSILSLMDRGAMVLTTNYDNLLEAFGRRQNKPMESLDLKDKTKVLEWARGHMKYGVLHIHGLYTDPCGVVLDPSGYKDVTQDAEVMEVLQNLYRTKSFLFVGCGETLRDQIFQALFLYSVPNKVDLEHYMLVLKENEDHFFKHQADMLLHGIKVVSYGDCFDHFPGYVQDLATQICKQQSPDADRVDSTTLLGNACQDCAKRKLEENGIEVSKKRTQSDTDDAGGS
inactive: bafetinib -0.076 | [1] 0 | nilotinib -0.092 | [2] -0.216 | dasatinib -0.314 | [3] -0.039 | [4] -0.019 | [5] 0.135 | tipifarnib -0.128 | mubritinib 0.043

EVC2 (UniProt Q86UK5)
inactive: bafetinib -0.08 | [1] 0.023 | nilotinib -0.066 | [2] -0.092 | dasatinib -0.043 | [3] 0.131 | [4] -0.149 | [5] -0.148 | tipifarnib 0.162 | mubritinib -0.053

DCUN1D1 (UniProt Q96GG9)
inactive: bafetinib -0.083 | [1] 0.026 | nilotinib -0.025 | [2] -0.018 | dasatinib -0.047 | [3] 0 | [4] 0.008 | [5] 0.03 | tipifarnib -0.059 | mubritinib 0.015

EHBP1L1 (UniProt Q8N3D4)
Chain of UniProt Q8N3D4 (Q8N3D4 whole entry, looked up): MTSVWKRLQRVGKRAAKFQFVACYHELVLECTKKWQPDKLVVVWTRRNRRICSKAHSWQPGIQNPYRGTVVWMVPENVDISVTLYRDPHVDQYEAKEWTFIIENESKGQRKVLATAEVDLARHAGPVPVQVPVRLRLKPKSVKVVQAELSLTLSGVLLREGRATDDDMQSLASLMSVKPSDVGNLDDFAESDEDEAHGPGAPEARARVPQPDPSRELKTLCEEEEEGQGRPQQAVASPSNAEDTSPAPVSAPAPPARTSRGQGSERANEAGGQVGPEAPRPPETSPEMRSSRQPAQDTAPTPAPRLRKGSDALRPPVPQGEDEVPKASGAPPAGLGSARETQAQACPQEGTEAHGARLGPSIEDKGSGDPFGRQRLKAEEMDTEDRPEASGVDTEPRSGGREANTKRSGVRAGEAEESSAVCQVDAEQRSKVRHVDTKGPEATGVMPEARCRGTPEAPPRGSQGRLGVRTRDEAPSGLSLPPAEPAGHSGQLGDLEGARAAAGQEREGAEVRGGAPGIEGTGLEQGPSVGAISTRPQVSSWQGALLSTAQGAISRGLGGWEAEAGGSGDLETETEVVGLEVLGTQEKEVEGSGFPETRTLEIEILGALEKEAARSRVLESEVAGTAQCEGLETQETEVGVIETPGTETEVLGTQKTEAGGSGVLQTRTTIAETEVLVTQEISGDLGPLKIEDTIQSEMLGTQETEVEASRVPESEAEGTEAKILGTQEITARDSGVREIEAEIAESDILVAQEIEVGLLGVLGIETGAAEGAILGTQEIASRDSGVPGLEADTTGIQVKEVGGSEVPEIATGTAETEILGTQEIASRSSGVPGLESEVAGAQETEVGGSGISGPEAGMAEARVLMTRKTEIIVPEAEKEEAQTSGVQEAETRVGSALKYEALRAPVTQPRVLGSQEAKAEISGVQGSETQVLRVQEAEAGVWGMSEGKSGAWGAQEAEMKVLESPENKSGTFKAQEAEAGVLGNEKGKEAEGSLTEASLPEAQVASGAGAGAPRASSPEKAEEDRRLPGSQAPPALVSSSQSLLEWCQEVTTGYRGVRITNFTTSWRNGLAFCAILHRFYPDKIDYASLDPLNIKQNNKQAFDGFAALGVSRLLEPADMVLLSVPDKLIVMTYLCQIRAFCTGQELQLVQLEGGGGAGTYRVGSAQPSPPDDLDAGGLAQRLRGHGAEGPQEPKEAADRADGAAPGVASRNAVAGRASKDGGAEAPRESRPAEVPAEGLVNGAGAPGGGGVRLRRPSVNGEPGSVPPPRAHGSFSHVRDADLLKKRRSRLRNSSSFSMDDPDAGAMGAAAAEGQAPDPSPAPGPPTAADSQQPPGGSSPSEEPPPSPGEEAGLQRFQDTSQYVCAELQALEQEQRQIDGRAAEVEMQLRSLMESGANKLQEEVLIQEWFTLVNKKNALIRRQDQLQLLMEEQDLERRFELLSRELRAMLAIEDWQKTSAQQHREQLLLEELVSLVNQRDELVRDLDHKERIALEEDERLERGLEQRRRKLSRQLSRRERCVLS
inactive: bafetinib 0.194 | [1] -0.006 | nilotinib -0.081 | [2] -0.218 | dasatinib -0.123 | [3] 0.256 | [4] 0.005 | [5] 0.006 | tipifarnib -0.039 | mubritinib 0.007

DYNC1LI2 (UniProt O43237)
Chain of UniProt O43237 (O43237 whole entry, looked up): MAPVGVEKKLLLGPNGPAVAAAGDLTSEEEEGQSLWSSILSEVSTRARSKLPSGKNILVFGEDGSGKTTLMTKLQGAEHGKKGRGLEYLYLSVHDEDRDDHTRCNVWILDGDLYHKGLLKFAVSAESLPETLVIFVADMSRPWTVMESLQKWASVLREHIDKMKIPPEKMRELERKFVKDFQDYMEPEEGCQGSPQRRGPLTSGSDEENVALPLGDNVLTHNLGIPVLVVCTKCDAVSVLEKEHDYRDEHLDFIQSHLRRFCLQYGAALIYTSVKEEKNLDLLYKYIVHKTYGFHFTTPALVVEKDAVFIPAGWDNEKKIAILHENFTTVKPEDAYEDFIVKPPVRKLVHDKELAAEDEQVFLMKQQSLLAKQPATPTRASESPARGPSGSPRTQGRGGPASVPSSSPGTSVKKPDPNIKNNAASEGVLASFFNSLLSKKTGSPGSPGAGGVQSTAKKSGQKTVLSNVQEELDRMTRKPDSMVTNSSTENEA
inactive: bafetinib -0.041 | [1] -0.004 | nilotinib 0.109 | [2] 0.015 | dasatinib -0.068 | [3] 0.125 | [4] -0.184 | [5] 0.052 | tipifarnib -0.01 | mubritinib 0.024

EDC4 (UniProt Q6P2E9)
inactive: bafetinib 0.006 | [1] 0 | nilotinib 0.013 | [2] -0.077 | dasatinib -0.018 | [3] -0.119 | [4] -0.046 | [5] -0.031 | tipifarnib -0.038 | mubritinib -0.019

ERLIN2 (UniProt O94905)
inactive: bafetinib 0.039 | [1] 0.032 | nilotinib -0.107 | [2] 0.012 | dasatinib -0.023 | [3] 0.023 | [4] -0.104 | [5] 0 | tipifarnib 0.024 | mubritinib -0.049

EIF2S3 (UniProt P41091)
Chain of UniProt P41091 (P41091 whole entry, looked up): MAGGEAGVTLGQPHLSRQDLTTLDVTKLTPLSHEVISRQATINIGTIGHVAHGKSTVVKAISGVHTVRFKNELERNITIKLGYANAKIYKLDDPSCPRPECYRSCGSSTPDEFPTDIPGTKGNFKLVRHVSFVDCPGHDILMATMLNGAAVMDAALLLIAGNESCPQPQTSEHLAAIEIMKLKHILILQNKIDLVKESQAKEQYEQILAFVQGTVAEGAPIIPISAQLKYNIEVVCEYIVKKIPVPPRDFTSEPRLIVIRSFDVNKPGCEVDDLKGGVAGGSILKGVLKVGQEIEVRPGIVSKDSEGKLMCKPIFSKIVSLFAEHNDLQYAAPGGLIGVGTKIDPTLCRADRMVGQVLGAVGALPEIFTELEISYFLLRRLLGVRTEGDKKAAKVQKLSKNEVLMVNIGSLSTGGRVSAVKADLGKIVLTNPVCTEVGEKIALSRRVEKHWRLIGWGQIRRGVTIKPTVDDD
inactive: bafetinib 0.133 | [1] -0.023 | nilotinib -0.04 | [2] 0.072 | dasatinib 0.043 | [3] 0.014 | [4] -0.081 | [5] -0.052 | tipifarnib 0.019 | mubritinib -0.017

DLD (UniProt P09622)
inactive: bafetinib -0.028 | [1] -0.042 | nilotinib 0.034 | [2] -0.018 | dasatinib -0.025 | [3] -0.066 | [4] -0.04 | [5] 0.015 | tipifarnib -0.008
active: mubritinib -0.429

EXOC5 (UniProt O00471)
inactive: bafetinib -0.016 | [1] 0.061 | nilotinib -0.109 | [2] -0.258 | dasatinib -0.1 | [3] -0.078 | [4] 0.022 | [5] 0.026 | tipifarnib -0.076 | mubritinib 0.039

DCAF6 isoform 3 (UniProt Q58WW2)
inactive: bafetinib -0.071 | [1] 0.009 | nilotinib 0.009 | [2] 0.02 | dasatinib 0.008 | [3] -0.013 | [4] -0.016 | [5] 0.031 | tipifarnib 0.027 | mubritinib 0.017

DUS2 (UniProt Q9NX74)
inactive: bafetinib -0.017 | [1] -0.025 | nilotinib -0.243 | [2] -0.032 | dasatinib -0.07 | [3] 0.014 | [4] -0.072 | [5] 0.01 | tipifarnib 0.094 | mubritinib 0.045

DBT (UniProt P11182)
active: mubritinib -0.207
inactive: bafetinib 0.02 | [1] -0.037 | nilotinib 0.036 | [2] -0.014 | dasatinib -0.002 | [3] -0.033 | [4] -0.026 | [5] -0.03 | tipifarnib 0.011

DAG1 (UniProt Q14118)
inactive: bafetinib 0.03 | [1] -0.076 | nilotinib 0.085 | [2] 0.003 | dasatinib 0.025 | [3] -0.008 | [4] -0.001 | [5] 0.073 | tipifarnib 0.035 | mubritinib 0.05

EXOC8 (UniProt Q8IYI6)
inactive: bafetinib -0.081 | [1] 0.071 | nilotinib -0.054 | [2] -0.137 | dasatinib -0.1 | [3] -0.012 | [4] -0.015 | [5] 0.028 | tipifarnib -0.038 | mubritinib 0.039

FADS1, A0A0A0MR51
active: [4] 0.253
inactive: bafetinib -0.03 | [1] 0.062 | nilotinib 0.004 | [2] -0.005 | dasatinib 0.011 | [3] -0.019 | [5] -0.045 | tipifarnib -0.021 | mubritinib 0.028

EGLN1 (UniProt Q9GZT9)
Chain of UniProt Q9GZT9 (Q9GZT9 whole entry, looked up): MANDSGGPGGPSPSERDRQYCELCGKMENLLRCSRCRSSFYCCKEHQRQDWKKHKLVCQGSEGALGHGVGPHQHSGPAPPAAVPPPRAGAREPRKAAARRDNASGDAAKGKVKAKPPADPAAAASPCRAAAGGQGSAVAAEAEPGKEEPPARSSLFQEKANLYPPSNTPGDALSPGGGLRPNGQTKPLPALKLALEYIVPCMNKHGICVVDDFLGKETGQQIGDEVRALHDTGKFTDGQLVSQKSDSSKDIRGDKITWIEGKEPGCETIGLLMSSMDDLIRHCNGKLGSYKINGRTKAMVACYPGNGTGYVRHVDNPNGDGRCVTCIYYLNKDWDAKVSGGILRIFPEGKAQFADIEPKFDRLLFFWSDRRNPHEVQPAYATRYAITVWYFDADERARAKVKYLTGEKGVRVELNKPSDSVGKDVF
inactive: bafetinib -0.031 | [1] -0.018 | nilotinib 0.066 | [2] -0.026 | dasatinib -0.073 | [3] -0.036 | [4] -0.01 | [5] 0.017 | tipifarnib 0.016 | mubritinib -0.116

CUTA isoform 2 (UniProt O60888)
Chain of UniProt O60888 (O60888 whole entry, looked up): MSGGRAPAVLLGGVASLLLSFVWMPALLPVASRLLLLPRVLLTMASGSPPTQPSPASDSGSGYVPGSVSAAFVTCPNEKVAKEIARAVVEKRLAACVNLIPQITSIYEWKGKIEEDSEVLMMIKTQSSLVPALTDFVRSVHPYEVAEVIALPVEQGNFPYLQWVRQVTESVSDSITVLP
inactive: bafetinib -0.148 | [1] 0.1 | nilotinib 0.016 | [2] 0.016 | dasatinib 0 | [3] -0.01 | [4] 0.07 | [5] 0.09 | tipifarnib 0.123 | mubritinib 0.028

CYB561A3 isoform 2 (UniProt Q8NBI2)
inactive: bafetinib 0.03 | [1] -0.223 | nilotinib 0.012 | [2] 0.065 | dasatinib 0.034 | [3] -0.029 | [4] 0.004 | [5] -0.044 | tipifarnib -0.087 | mubritinib -0.015

CYP51A1 (UniProt Q16850)
active: tipifarnib 1.27
inactive: bafetinib 0.02 | [1] -0.019 | nilotinib 0.156 | [2] -0.03 | dasatinib 0.092 | [3] -0.016 | [4] -0.016 | [5] -0.143 | mubritinib 0.047

CTSC (UniProt P53634)
inactive: [1] -0.004 | nilotinib -0.008 | [2] 0 | dasatinib 0.046 | [3] -0.033 | [4] 0.041 | [5] 0.004 | tipifarnib -0.039 | mubritinib 0.056
active: bafetinib -0.452

DBNL isoform 3 (UniProt Q9UJU6)
inactive: bafetinib 0.048 | [1] -0.007 | nilotinib -0.05 | [2] -0.071 | dasatinib -0.098 | [3] -0.013 | [4] -0.003 | [5] 0.057 | tipifarnib -0.096 | mubritinib 0.032

EMD (UniProt P50402)
inactive: bafetinib -0.167 | [1] -0.081 | nilotinib 0.074 | [2] -0.071 | dasatinib -0.017 | [3] -0.045 | [4] -0.005 | [5] -0.098 | tipifarnib 0.087 | mubritinib 0.031

EXOC2 (UniProt Q96KP1)
inactive: bafetinib 0.021 | [1] -0.089 | nilotinib -0.002 | [2] -0.135 | dasatinib -0.301 | [3] 0.028 | [4] -0.011 | [5] -0.081 | tipifarnib -0.066 | mubritinib 0.035

FAM83D (UniProt Q9H4H8)
inactive: bafetinib -0.022 | [1] 0.145 | nilotinib -0.069 | [2] -0.088 | dasatinib -0.241 | [3] 0.016 | [4] -0.073 | [5] -0.027 | tipifarnib -0.107 | mubritinib 0.023
